Laboratory results: PubChem BioAssay AID1159580 (chemical genetic matrix, 2015)
The campaign covered roughly 5,500 compounds. About 2,000 (36%) were called active. Another 18% or so got no clear call; they are omitted. No stated cut-off is given here; in the data, active means normalized growth mostly below about 0.91 (no sharp cut-off); inconclusive means no clear call, values can overlap the other calls; inactive means mostly above about 0.92. Some of the results follow.

Experiment: chemical genetic growth profiling, strain panel (AID 1159580);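 further: tested at 20 µM; growth read once vehicle control cultures reached saturation at 30 °C; 1 = growth at the plate median or of vehicle wells; lower values mean less growth of the strain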
Details: S. cerevisiae deletion strains, growth OD

Measured: normalized growth

CC(/C=N\O)=N/Nc1ccccc1
inactive: locus YAL013W, strain DEP1, active compounds read low 0.969 | locus YBR229C, strain ROT2, active compounds read low 0.938 | locus YDL101C, strain DUN1, active compounds read low 1.01 | locus YDL134C, strain PPH21, active compounds read low 0.975 | locus YDR150W, strain NUM1, active compounds read low 0.932 | locus YEL061C, strain CIN8, active compounds read low 0.953 | locus YGR078C, strain PAC10, active compounds read low 0.961 | locus YHR030C, strain SLT2, active compounds read low 0.774 | locus YHR087W, strain rtc3, active compounds read low 0.916 | locus YJR043C, strain POL32, active compounds read low 0.974 | locus YJR075W, strain HOC1, active compounds read low 0.954 | locus YLR058C, strain SHM2 (second series), active compounds read low 0.979 | locus YLR085C, strain ARP6, active compounds read low 0.793 | locus YMR219W, strain ESC1, active compounds read low 0.955 | locus YMR263W, strain SAP30, active compounds read low 0.967 | locus YNL153C, strain GIM3, active compounds read low 0.973 | locus YNL298W, strain CLA4 (second series), active compounds read low 0.923 | locus YNL322C, strain KRE1, active compounds read low 1.01 | locus YNR030W, strain Alg12, active compounds read low 0.951 | locus YPL055C, strain LGE1, active compounds read low 1.05 | locus YPL241C, strain CIN2, active compounds read low 0.907 | locus YPR135W, strain CTF4, active compounds read low 0.889
active: locus YKL190W, strain CNB1, active compounds read low 0.887 | locus YLR039C, strain RIC1, active compounds read low 0.324 | locus YLR262C, strain YPT6, active compounds read low 0.253 | locus YML094W, strain GIM5, active compounds read low 0.841 | locus YOL006C, strain TOP1, active compounds read low 0.527
